Molecules are shown by their SMILES. Compounds without any hit were thinned out: in the full panel of roughly 83,000, 20% have a hit.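 Method: cells in 96-well plates; compound added at one concentration; 48 h incubation; percent growth measured; values under 10 scored active.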 Activity calls are given as the source filed them.

The subject of the assay is T-47D breast. As to the kind of experiment: NCI-60 one-dose screen, 48 h (100 = growth as untreated, 0 = no growth, -100 = all killed). The note with it: 10 µM unless noted.
Take `Cc1[nH]c(-c2cc(N)ccc2Cl)c2c1C(=O)CCCC2`: the growth was 19.8% (inactive).

With `COc1ccc(/C=C\c2cc(OC)c(OC)c(OC)c2)cc1OC(=O)c1cccc(Cn2cc(CCOC(=O)[C@H](N)Cc3cn(C)c4ccccc34)nn2)c1`, the growth is 70.2% (inactive).

Consider `CC1CCNC(C)C1` (centres undefined), for which the growth is 104% (inactive).

Regarding `Clc1ccc2c(NCCNc3nc(N4CCOCC4)nc4ccccc34)ccnc2c1`, the growth was -15% (active).

On to `CNC(=O)c1cc(Oc2ccc(NC(=O)Nc3ccc(Cl)c(SC)c3)c(F)c2)ccn1`, for which the growth was -3.32% (active).

Turning to `O=Nc1c(O)c(Cl)cc2ccccc12`, the growth is -4.57% (active).

With `COc1ccc(-c2nc3ccc(-c4nc5ccc(N6CCN(c7ccncc7)CC6)cc5[nH]4)cc3[nH]2)cc1OC`, the growth is 6.91% (active).

As to `COc1cc(/C=C/c2cc(O)c3cc(C(C)=O)c(=O)oc3c2)cc2c1O[C@]1(C)CC[C@@H](O)C(C)(C)[C@H]1C2`, the growth was 60% (inactive).

Take `COc1ccc(/C=C/c2nc3ccccc3nc2/C=C/c2ccc(OC)cc2)cc1`: the growth is 78.1% (inactive).

`CN(C)CCCNc1c2ccccc2nc2ccccc12`: the growth was 68.5% (inactive).

On to `O=C(Nc1ccc(Cl)cc1)c1cc2cc(F)ccc2cc1O`, for which the growth was -7.01% (active).

With `Cc1ccc(C2=NN3C(C2)c2cc(Br)ccc2OC32CCN(Cc3ccccc3)CC2)o1` (centres undefined), the growth is 86.6% (inactive).

Consider `O=C(CCN1C(=O)/C(=C/c2ccc(Cl)cc2)SC1=S)NCCCN1CCOCC1`, for which the growth is 90.8% (inactive).

Regarding `C#CCOc1ccc2ncnc(N3CCN(C(=O)CCl)CC3)c2c1`, the growth was -48.7% [8.25 µM] (active).

For `Cc1ccc(C(SCC(N)C(=O)O)(c2ccccc2)c2ccc(C)cc2)cc1` (centres undefined), the growth is 27.1% (inactive).

Consider `Cc1cc(Nc2ccc(C)c(Cl)c2)n2nc(C(F)(F)F)nc2n1`, for which the growth is -0.705% (active).

Take `COc1ccccc1NS(=O)(=O)c1ccc2oc(SC(C)C)nc2c1`: the growth is 67.2% (inactive).

Consider `CCN1CCN(c2nc(NCCCNc3ccnc4cc(Cl)ccc34)c3ccccc3n2)CC1`, for which the growth was -4.69% (active).

For the molecule `CCc1nnc(CNc2ccc(Cl)cc2)o1`, the growth was 93.9% (inactive).

For `CCOC(=O)c1c(C)oc2ncnc(N3CCN(C(=S)Nc4ccccc4)CC3)c12`, the growth was 78.7% (inactive).

For `C=C1c2nc3ccccc3n2C=C(c2cccc(Cl)c2)N1Cc1ccc(OC)cc1`, the growth was -22.5% (active).

For the molecule `COc1ccc(/C=C/C(=O)c2ccc(O)c(CN3CCN(c4cc5c(cc4F)c(=O)c(C(=O)O)cn5C4CC4)CC3)c2)cc1`, the growth was 37.6% (inactive).

As for `O=C1NC(=Nc2ccc(O)cc2)S/C1=C\c1cccc(Cl)c1`, the growth was 76% (inactive).

`N#Cc1c(-c2ccc(Cl)cc2)nc(N/N=C/c2cccc(Br)c2)nc1N1CCOCC1`: the growth was 67.5% (inactive).

On to `COc1ccc(N=Nc2nccs2)c(O)c1`, for which the growth is 36.5% (inactive).

Regarding `O=C1/C(=C/C(Cl)=C/c2ccccc2)SC(=S)N1CCc1ccc(O)cc1`, the growth is -34.4% (active).

For `COc1cc(/C=C/C(=O)c2cccnc2Nc2ccc(F)cc2)cc(OC)c1OC`, the growth was 61.4% (inactive).

As to `O=C1Nc2ccc(Br)cc2C12Oc1ccccc1C1CC(c3ccc(F)cc3)=NN12` (centres undefined), the growth was 85.9% (inactive).

On to `CSc1nc(Nc2cccc(NC(=O)CCl)c2)c(C#N)c(-c2cccc([N+](=O)[O-])c2)n1`, for which the growth is 12.2% (inactive).

With `c1csc(C2=NN3C(C2)c2ccccc2OC3c2ccncc2)c1` (centres undefined), the growth was 93.2% (inactive).

As to `CCCn1c(=O)[nH]c(N)c([C@H]2c3ccccc3Oc3[nH]c(=O)n(CCC)c(=O)c32)c1=O`, the growth was 34.7% (inactive).

For the molecule `COc1cccc(-c2nc3sccn3c2-c2ccnc(NCCCNS(=O)(=O)c3cccc(F)c3)c2)c1`, the growth was -8.47% (active).

Take `CCCCC/C(C=C(C#N)C#N)=C/c1ccccc1`: the growth was 76.1% (inactive).

Consider `C=C(C)C1CC(O)C2(C)CCCC3C2C1CC(C)C3(C)CC/C(C)=C/C(O)C1CCC(=O)c2c(OC)cc(OC)cc21` (centres undefined), for which the growth was 37.2% (inactive).

As to `O=C1CC(=NCC(=O)n2c(-c3ccccc3)nc3ccccc32)NN1`, the growth is 89.4% (inactive).

As to `Clc1ccc2c(NCCCNc3nc(-n4ccnc4)nc4ccccc34)ccnc2c1`, the growth is 70.3% (inactive).

On to `CN(CCCCCl)P(=O)(OCc1ccc([N+](=O)[O-])o1)C(F)(F)c1ccc(CC(=O)NC[C@@H](O)/C=C\[C@@H](O)[C@H](CO)Cc2ccccc2)cc1` (some centres undefined), for which the growth was 75.5% (inactive).

With `O=C1Nc2c(ccc(Cl)c2Cl)/C1=C\c1ccc(C(F)(F)F)cc1`, the growth is 77.2% (inactive).

Turning to `O=C1CSC(=S)N1CCc1ccc(O)cc1`, the growth is 38.1% (inactive).

The values above are taken from PubChem BioAssay (NCI).
